Test results as given in ChEMBL document CHEMBL2218924, “A broad activity screen in support of a chemogenomic map for kinase signalling research and drug discovery” (Biochem J, 2013).

What was measured:
[1] = molecular target: T1, Serine/threonine-protein kinase 17A (Homo sapiens) (UniProt Q9UEE5); details: at 10 µM
T1 sequence (whole entry): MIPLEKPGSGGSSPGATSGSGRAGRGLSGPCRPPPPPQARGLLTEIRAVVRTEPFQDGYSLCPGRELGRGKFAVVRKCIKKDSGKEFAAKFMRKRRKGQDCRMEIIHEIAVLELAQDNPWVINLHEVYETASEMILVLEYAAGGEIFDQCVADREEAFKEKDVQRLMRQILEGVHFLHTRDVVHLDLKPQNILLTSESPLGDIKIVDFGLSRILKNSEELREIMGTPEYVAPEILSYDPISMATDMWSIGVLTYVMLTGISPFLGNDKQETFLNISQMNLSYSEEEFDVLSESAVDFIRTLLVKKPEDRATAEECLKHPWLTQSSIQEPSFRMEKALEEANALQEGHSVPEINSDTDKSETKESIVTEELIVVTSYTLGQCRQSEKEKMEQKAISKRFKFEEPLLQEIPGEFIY

[2] = molecular target: T2, Dual specificity tyrosine-phosphorylation-regulated kinase 2 (Homo sapiens) (UniProt Q92630); details: at 1 µM
T2 sequence (whole entry): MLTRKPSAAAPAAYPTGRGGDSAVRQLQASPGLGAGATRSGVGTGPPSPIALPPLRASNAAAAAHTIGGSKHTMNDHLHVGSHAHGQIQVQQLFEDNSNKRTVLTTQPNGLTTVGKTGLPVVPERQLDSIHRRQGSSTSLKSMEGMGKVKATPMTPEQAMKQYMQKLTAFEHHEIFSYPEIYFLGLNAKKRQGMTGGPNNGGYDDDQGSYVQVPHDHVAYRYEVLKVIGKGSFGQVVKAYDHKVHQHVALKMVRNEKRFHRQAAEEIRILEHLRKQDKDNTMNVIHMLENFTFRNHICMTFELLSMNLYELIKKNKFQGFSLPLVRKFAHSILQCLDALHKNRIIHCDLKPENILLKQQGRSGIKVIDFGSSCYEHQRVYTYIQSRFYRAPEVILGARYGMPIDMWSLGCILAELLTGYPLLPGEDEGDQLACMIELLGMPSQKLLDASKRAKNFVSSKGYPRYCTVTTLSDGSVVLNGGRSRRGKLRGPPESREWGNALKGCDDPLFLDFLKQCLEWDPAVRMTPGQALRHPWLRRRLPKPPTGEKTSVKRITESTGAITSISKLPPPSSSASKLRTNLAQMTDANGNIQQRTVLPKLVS

[3] = molecular target: T2, Dual specificity tyrosine-phosphorylation-regulated kinase 2 (Homo sapiens); details: at 10 µM
[4] = molecular target: T3, Ephrin type-A receptor 1 (Homo sapiens) (UniProt P21709); details: at 1 µM
T3 sequence (whole entry): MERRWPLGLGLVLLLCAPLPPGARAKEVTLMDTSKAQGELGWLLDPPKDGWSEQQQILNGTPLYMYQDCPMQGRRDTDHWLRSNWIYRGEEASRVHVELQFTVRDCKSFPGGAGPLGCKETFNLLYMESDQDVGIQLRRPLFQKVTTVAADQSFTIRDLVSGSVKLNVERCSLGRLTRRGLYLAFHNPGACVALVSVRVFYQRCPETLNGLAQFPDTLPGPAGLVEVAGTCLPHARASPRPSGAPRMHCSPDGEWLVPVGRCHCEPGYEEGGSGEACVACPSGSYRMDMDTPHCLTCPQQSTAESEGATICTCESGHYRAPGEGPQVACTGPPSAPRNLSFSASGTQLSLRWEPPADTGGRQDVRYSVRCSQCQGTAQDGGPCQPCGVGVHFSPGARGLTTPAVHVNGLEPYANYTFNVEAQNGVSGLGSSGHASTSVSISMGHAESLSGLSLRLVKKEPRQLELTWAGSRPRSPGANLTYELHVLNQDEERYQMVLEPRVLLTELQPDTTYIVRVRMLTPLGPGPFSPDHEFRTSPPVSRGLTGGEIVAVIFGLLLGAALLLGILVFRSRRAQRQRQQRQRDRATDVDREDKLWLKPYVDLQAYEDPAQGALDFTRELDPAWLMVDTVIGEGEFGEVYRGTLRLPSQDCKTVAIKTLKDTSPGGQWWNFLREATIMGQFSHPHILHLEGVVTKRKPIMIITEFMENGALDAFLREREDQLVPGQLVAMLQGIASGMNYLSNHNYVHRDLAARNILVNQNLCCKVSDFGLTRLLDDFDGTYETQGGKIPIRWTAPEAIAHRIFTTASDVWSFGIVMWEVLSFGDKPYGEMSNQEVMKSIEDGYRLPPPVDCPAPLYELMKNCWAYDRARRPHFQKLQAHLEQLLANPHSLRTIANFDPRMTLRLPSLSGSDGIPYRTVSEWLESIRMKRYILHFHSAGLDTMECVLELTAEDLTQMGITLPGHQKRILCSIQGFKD

[5] = molecular target: T3, Ephrin type-A receptor 1 (Homo sapiens); details: at 10 µM
[6] = molecular target: Ephrin type-A receptor 2 (Homo sapiens) (UniProt P29317); details: at 1 µM
Ephrin type-A receptor 2 (Homo sapiens), sequence (P29317 whole entry): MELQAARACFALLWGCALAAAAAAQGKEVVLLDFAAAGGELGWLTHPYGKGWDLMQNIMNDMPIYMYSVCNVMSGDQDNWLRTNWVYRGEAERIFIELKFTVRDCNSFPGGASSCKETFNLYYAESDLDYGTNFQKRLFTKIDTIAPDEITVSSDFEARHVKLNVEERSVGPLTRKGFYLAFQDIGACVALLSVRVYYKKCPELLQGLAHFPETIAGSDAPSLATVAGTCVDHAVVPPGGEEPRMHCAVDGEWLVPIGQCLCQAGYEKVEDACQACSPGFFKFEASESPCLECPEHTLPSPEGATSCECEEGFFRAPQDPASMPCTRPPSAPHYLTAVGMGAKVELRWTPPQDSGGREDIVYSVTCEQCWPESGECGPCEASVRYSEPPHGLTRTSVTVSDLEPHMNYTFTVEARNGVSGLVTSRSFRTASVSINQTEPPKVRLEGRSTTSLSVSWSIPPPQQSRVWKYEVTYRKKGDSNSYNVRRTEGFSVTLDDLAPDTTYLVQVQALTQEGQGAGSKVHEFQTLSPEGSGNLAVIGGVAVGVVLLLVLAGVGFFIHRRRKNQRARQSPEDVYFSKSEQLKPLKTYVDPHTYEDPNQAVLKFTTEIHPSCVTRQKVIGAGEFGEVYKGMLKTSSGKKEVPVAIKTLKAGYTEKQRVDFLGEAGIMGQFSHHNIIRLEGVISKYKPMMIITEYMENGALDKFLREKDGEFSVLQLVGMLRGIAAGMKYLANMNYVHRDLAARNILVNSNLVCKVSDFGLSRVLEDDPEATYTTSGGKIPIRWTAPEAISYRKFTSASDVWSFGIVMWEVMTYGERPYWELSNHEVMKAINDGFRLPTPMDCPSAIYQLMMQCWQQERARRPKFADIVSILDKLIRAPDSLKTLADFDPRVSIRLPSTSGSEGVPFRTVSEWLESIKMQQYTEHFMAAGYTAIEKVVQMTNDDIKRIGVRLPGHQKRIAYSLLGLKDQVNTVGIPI

[7] = molecular target: Ephrin type-A receptor 2 (Homo sapiens) (UniProt P29317); details: at 10 µM
[8] = molecular target: T4, Ephrin type-A receptor 3 (Homo sapiens) (UniProt P29320); details: at 1 µM
T4 sequence (whole entry): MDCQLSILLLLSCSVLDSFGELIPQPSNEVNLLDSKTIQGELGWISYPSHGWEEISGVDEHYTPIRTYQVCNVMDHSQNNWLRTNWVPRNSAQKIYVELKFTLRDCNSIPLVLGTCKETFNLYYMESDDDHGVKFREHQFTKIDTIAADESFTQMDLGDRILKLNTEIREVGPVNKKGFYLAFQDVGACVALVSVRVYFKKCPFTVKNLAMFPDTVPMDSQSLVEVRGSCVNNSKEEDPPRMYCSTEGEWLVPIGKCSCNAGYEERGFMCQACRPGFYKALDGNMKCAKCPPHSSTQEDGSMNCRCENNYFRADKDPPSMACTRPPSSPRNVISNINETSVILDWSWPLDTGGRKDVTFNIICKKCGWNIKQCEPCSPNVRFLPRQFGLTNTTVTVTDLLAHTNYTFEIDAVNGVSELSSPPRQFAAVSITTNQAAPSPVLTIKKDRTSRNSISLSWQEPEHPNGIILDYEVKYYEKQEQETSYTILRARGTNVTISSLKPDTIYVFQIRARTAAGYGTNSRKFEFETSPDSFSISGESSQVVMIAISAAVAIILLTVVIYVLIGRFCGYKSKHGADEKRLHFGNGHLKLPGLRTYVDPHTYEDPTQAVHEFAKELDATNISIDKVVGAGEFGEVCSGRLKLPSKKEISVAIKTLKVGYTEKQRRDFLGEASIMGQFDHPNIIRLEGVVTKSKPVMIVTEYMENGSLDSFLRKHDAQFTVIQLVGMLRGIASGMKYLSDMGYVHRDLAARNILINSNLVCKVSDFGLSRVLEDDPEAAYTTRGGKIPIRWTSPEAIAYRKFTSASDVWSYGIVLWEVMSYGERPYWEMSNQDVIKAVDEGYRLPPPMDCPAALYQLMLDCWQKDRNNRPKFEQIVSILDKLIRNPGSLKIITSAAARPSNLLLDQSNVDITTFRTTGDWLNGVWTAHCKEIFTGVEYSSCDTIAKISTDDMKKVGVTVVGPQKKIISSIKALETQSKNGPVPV

[9] = molecular target: Epidermal growth factor receptor (Homo sapiens) (UniProt P00533); details: at 1 µM
Epidermal growth factor receptor (Homo sapiens), sequence (P00533 whole entry): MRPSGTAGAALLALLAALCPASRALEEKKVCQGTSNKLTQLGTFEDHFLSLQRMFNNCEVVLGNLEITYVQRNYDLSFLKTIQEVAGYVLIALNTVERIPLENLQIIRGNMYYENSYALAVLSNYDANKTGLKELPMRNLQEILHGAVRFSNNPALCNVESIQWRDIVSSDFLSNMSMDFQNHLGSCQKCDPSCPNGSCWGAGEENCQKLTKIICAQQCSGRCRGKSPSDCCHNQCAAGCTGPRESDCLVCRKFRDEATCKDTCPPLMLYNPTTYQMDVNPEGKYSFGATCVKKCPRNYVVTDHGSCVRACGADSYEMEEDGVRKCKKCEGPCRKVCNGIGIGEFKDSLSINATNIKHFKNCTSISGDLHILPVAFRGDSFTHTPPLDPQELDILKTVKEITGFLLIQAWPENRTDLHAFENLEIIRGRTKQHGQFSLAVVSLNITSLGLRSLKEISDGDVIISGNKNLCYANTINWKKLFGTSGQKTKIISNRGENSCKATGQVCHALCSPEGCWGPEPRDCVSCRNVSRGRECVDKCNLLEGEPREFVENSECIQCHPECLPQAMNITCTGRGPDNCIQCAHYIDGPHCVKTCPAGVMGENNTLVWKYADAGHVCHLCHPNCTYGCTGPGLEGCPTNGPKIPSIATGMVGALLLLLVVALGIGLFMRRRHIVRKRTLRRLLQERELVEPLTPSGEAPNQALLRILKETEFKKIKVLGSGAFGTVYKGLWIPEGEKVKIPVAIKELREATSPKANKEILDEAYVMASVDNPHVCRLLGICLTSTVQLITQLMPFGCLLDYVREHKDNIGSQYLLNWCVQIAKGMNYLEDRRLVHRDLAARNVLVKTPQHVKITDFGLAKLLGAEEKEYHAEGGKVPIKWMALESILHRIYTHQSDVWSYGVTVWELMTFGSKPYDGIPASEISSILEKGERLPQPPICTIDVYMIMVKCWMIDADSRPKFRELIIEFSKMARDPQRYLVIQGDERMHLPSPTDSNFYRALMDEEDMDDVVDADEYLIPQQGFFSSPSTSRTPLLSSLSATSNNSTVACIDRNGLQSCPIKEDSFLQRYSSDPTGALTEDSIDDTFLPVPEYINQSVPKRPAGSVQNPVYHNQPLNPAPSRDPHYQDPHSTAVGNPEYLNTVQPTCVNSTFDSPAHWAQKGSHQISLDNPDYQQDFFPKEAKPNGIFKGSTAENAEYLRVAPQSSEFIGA

[10] = molecular target: Epidermal growth factor receptor (Homo sapiens) (UniProt P00533); details: at 10 µM

| Compound | residual activity [1] | residual activity [2] | residual activity [3] | residual activity [4] | residual activity [5] | residual activity [6] | residual activity [7] | residual activity [8] | residual activity [9] | residual activity [10] |
| --- | --- | --- | --- | --- | --- | --- | --- | --- | --- | --- |
| COc1cc2ncnc(N3CCN(C(=O)Nc4ccc(Oc5ccccc5)cc4)CC3)c2cc1OC | 101% | 92% | 98% | 85% | 76% | 101% | 109% | 98% |  |  |
| COc1cc2ncnc(Nc3ccc(NC(=O)c4ccccc4)cc3)c2cc1OC | 78% | 98% | 98% | 107% | 106% |  |  |  |  |  |
| COc1cc2ncnc(Nc3ccc(Oc4ccccc4)cc3)c2cc1OC | 124% | 99% | 95% | 98% | 81% | 95% | 116% | 98% | -1% | -2% |
| Oc1n[nH]c2nnc(-c3c(-c4ccccc4)nn4ccccc34)cc12 | 34% | 99% | 95% | 93% | 79% | 92% | 109% | 94% |  |  |
| COc1ccc(S(=O)(=O)N(CCO)c2ccccc2CN(C)C/C=C/c2ccc(Cl)cc2)cc1 | 87% | 100% | 91% | 97% | 76% | 96% | 86% | 97% |  |  |
| CC#CC(=O)Nc1cc2c(Nc3ccc(F)c(Cl)c3)ncnc2cn1 | 105% | 102% | 93% | 102% | 105% | 100% | 101% | 113% |  |  |
| CC(=O)O/N=C1\C(=C2\C(=O)Nc3cc(Br)ccc32)Nc2ccccc21 | 31% | 96% | 92% | 84% | 71% | 92% | 59% | 74% |  |  |
| COc1ccc(CNc2nc(N(CCO)CCO)nc3c2ncn3C(C)C)cc1 | 85% | 87% | 67% | 95% | 81% | 95% | 117% | 82% | 97% | 116% |
| O=[N+]([O-])c1ccc(-c2nc(-c3ccc(F)cc3)c(-c3ccncc3)[nH]2)cc1 | 104% | 100% | 91% | 83% | 92% | 89% | 97% | 99% | 87% | 95% |
| Oc1ccc(Nc2nc(-c3ccc(Cl)cc3)cs2)cc1 | 96% | 104% | 93% | 95% | 63% | 88% | 113% | 107% |  |  |
| O=C1NC(=O)c2c1c1c3ccccc3[nH]c1c1[nH]c3cc(Br)ccc3c21 | 4% | 100% | 75% | 96% | 86% | 98% | 114% | 93% |  |  |
| COc1ccc(C(=O)Nc2sc3c(c2C(N)=O)CCCC3)cc1OC | 111% | 98% | 90% | 92% | 111% | 109% | 107% | 110% |  |  |
| CCC(=O)Nc1ccc2ncnc(Nc3cccc(Br)c3)c2c1 | 77% | 99% | 82% | 71% | 89% | 105% | 90% | 105% |  |  |
| O=C(Nc1cccc(Nc2cc(Nc3cccc(C(F)(F)F)c3)ncn2)c1)C1CC1 | 50% | 97% | 99% | 82% | 90% | 108% | 98% | 115% | -2% | -3% |
| O=C1NC(=O)/C(=C\c2ccc3nccnc3c2)S1 | 19% | 7% | -4% | 95% | 90% | 100% | 111% | 91% | 100% | 113% |
| CC(C)n1cnc2c(NCc3ccccc3)nc(NCCCO)nc21 | 134% | 99% | 89% | 99% | 91% | 102% | 112% | 101% | -1% | -2% |
